# Assay results as given in PMC11006913.
# Numbering of substitutions follows the chain as printed.
# How the values were obtained:
# Experiment in all cases: PBM; 200 nM protein, PBS
# Settings in all cases: dsDNA, one strand shown
# CRX [1] = biological target: CRX (Homo sapiens, UniProt O43186 26-111)
# VENTX [2] = biological target: T1, VENTX (Homo sapiens, UniProt O95231 78-163, R121Q)
# T1 sequence: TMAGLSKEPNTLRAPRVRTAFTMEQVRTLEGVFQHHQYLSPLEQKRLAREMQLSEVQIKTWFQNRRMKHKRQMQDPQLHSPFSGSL
# VENTX [3] = biological target: T2, VENTX (Homo sapiens, UniProt O95231 78-163)
# T2 sequence: T1 sequence with Q44R
# VENTX [4] = biological target: T3, VENTX (Homo sapiens, UniProt O95231 78-163, Y115F)
# T3 sequence: T1 sequence with Y38F, Q44R
# CRX [5] = biological target: CRX (Homo sapiens, UniProt O43186 26-111, E42D)
# CRX (Homo sapiens, UniProt O43186 26-111, E42D), sequence (O43186 26-111 E42D): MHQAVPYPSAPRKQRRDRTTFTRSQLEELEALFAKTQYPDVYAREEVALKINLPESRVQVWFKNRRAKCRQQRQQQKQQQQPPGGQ
# CRX [6] = biological target: CRX (Homo sapiens, UniProt O43186 26-111, R41L)
# CRX (Homo sapiens, UniProt O43186 26-111, R41L), sequence (O43186 26-111 R41L): as the sequence (O43186 26-111 E42D) above, with R16L, D17E counted along it
# HOXB9 [7] = biological target: HOXB9 (Homo sapiens, UniProt P17482 171-250, T197M)
# HOXB9 (Homo sapiens, UniProt P17482 171-250, T197M), sequence (P17482 171-250 T197M): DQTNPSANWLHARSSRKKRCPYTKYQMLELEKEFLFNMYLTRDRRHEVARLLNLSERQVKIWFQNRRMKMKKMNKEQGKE
# HOXC9 [8] = biological target: HOXC9 (Homo sapiens, UniProt P31274 178-260, K195R)
# HOXC9 (Homo sapiens, UniProt P31274 178-260, K195R), sequence (P31274 178-260 K195R): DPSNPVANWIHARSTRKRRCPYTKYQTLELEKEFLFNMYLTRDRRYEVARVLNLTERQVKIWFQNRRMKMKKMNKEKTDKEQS
# HOXA7 [9] = biological target: HOXA7 (Homo sapiens, UniProt P31268 116-202)
# HOXA7 (Homo sapiens, UniProt P31268 116-202), sequence (P31268 116-202): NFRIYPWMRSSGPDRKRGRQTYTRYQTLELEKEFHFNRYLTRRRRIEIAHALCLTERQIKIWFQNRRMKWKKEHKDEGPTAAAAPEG
# PAX4 [10] = biological target: T4, PAX4 (Homo sapiens, UniProt O43316 9-242, R200K)
# T4 sequence: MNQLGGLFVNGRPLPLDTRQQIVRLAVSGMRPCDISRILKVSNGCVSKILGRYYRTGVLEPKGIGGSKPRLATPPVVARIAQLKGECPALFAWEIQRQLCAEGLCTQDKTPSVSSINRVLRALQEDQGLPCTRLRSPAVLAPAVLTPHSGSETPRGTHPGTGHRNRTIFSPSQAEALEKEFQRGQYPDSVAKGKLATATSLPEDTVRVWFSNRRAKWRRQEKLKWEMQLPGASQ
# PAX4 [11] = biological target: T5, PAX4 (Homo sapiens, UniProt O43316 9-242)
# T5 sequence: T4 sequence with K192R
# HOXB6 [12] = biological target: HOXB6 (Homo sapiens, UniProt P17509 132-218, K202E)
# HOXB6 (Homo sapiens, UniProt P17509 132-218, K202E), sequence (P17509 132-218 K202E): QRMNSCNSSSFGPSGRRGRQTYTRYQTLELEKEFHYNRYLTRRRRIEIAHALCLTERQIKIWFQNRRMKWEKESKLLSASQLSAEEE
# HOXB9 [13] = biological target: HOXB9 (Homo sapiens, UniProt P17482 171-250)
# HOXB9 (Homo sapiens, UniProt P17482 171-250), sequence (P17482 171-250): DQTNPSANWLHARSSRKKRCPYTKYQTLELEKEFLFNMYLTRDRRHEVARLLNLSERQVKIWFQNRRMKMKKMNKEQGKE
# HOXC9 [14] = biological target: HOXC9 (Homo sapiens, UniProt P31274 178-260)
# HOXC9 (Homo sapiens, UniProt P31274 178-260), sequence (P31274 178-260): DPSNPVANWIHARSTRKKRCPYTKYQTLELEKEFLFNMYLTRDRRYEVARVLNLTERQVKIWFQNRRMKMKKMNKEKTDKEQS
# ALX3 [15] = biological target: ALX3 (Homo sapiens, UniProt O95076 139-225, N203Q)
# ALX3 (Homo sapiens, UniProt O95076 139-225, N203Q), sequence (O95076 139-225 N203Q): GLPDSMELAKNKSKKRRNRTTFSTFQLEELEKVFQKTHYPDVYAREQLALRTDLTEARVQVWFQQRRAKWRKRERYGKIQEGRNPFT
# HOXD13 = HOXD13 (Homo sapiens, UniProt P35453 263-343, T313R)
# HOXD13, sequence (P35453 263-343 T313R): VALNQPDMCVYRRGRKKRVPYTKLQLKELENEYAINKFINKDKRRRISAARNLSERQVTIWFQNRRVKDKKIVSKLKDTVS
# PAX4 [16] = biological target: T6, PAX4 (Homo sapiens, UniProt O43316 9-242, R200Q)
# T6 sequence: T4 sequence with K192Q
# HOXC9 [17] = biological target: HOXC9 (Homo sapiens, UniProt P31274 178-260, R193K)
# HOXC9 (Homo sapiens, UniProt P31274 178-260, R193K), sequence (P31274 178-260 R193K): as the sequence (P31274 178-260) above, with R16K counted along it
# PAX4 [18] = biological target: T7, PAX4 (Homo sapiens, UniProt O43316 9-242, F177V)
# T7 sequence: T4 sequence with F169V, K192R
# HOXC10 = HOXC10 (Homo sapiens, UniProt Q9NYD6 254-340, K271E)
# HOXC10, sequence (Q9NYD6 254-340 K271E): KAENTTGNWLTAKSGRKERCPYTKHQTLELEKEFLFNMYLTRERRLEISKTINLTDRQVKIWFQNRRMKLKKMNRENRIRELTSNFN
# PAX4 [19] = biological target: T8, PAX4 (Homo sapiens, UniProt O43316 9-242, F177Y)
# T8 sequence: T4 sequence with F169Y, K192R
# HESX1 [20] = biological target: HESX1 (Homo sapiens, UniProt Q9UBX0 95-180, R109Q)
# HESX1 (Homo sapiens, UniProt Q9UBX0 95-180, R109Q), sequence (Q9UBX0 95-180 R109Q): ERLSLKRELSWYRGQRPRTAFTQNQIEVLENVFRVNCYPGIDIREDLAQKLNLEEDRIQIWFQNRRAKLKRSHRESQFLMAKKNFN
# HOXB9 [21] = biological target: HOXB9 (Homo sapiens, UniProt P17482 171-250, R186Q)
# HOXB9 (Homo sapiens, UniProt P17482 171-250, R186Q), sequence (P17482 171-250 R186Q): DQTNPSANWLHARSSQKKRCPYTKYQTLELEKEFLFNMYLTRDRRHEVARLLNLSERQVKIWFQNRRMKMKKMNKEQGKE
# HOXC9 [22] = biological target: HOXC9 (Homo sapiens, UniProt P31274 178-260, R222W)
# HOXC9 (Homo sapiens, UniProt P31274 178-260, R222W), sequence (P31274 178-260 R222W): as the sequence (P31274 178-260) above, with R45W counted along it
# HESX1 [23] = biological target: HESX1 (Homo sapiens, UniProt Q9UBX0 95-180, F115L)
# HESX1 (Homo sapiens, UniProt Q9UBX0 95-180, F115L), sequence (Q9UBX0 95-180 F115L): as the sequence (Q9UBX0 95-180 R109Q) above, with Q15R, F21L counted along it
# PAX4 [24] = biological target: T9, PAX4 (Homo sapiens, UniProt O43316 9-242, R227W)
# T9 sequence: T4 sequence with K192R, R219W
# HOXA7 [25] = biological target: HOXA7 (Homo sapiens, UniProt P31268 116-202, W177C)
# HOXA7 (Homo sapiens, UniProt P31268 116-202, W177C), sequence (P31268 116-202 W177C): as the sequence (P31268 116-202) above, with W62C counted along it
# ALX3 [26] = biological target: ALX3 (Homo sapiens, UniProt O95076 139-225, N203S)
# ALX3 (Homo sapiens, UniProt O95076 139-225, N203S), sequence (O95076 139-225 N203S): as the sequence (O95076 139-225 N203Q) above, with Q65S counted along it
# HOXB6 [27] = biological target: HOXB6 (Homo sapiens, UniProt P17509 132-218)
# HOXB6 (Homo sapiens, UniProt P17509 132-218), sequence (P17509 132-218): as the sequence (P17509 132-218 K202E) above, with E71K counted along it
# CRX (Homo sapiens, UniProt O43186 26-111), sequence (O43186 26-111): as the sequence (O43186 26-111 E42D) above, with D17E counted along it
sequence,measurement,setting,value
CTGGGGCA,binding signal,CRX [1],"8.18 upbm affinity estimate (log intensity, higher = more binding, comparable within an allelic series)"
same,binding signal,VENTX [2],"8.13 upbm affinity estimate (log intensity, higher = more binding, comparable within an allelic series)"
same,binding signal,VENTX [3],"8.21 upbm affinity estimate (log intensity, higher = more binding, comparable within an allelic series)"
same,binding signal,VENTX [4],"8.17 upbm affinity estimate (log intensity, higher = more binding, comparable within an allelic series)"
same,binding signal,CRX [5],"8.24 upbm affinity estimate (log intensity, higher = more binding, comparable within an allelic series)"
same,binding signal,CRX [6],"8.28 upbm affinity estimate (log intensity, higher = more binding, comparable within an allelic series)"
ATATTAAT,binding signal,CRX [1],"11.6 upbm affinity estimate (log intensity, higher = more binding, comparable within an allelic series)"
same,binding signal,HOXB9 [7],"10.2 upbm affinity estimate (log intensity, higher = more binding, comparable within an allelic series)"
same,binding signal,HOXC9 [8],"12.5 upbm affinity estimate (log intensity, higher = more binding, comparable within an allelic series)"
same,binding signal,HOXA7 [9],"11.2 upbm affinity estimate (log intensity, higher = more binding, comparable within an allelic series)"
same,binding signal,PAX4 [10],"11.7 upbm affinity estimate (log intensity, higher = more binding, comparable within an allelic series)"
same,binding signal,PAX4 [11],"12.1 upbm affinity estimate (log intensity, higher = more binding, comparable within an allelic series)"
same,binding signal,HOXB6 [12],"10.1 upbm affinity estimate (log intensity, higher = more binding, comparable within an allelic series)"
same,binding signal,HOXB9 [13],"11.8 upbm affinity estimate (log intensity, higher = more binding, comparable within an allelic series)"
same,binding signal,CRX [5],"11.5 upbm affinity estimate (log intensity, higher = more binding, comparable within an allelic series)"
same,binding signal,HOXC9 [14],"12.5 upbm affinity estimate (log intensity, higher = more binding, comparable within an allelic series)"
same,binding signal,ALX3 [15],"8.63 upbm affinity estimate (log intensity, higher = more binding, comparable within an allelic series)"
same,binding signal,HOXD13,"10.8 upbm affinity estimate (log intensity, higher = more binding, comparable within an allelic series)"
same,binding signal,PAX4 [16],"11.9 upbm affinity estimate (log intensity, higher = more binding, comparable within an allelic series)"
same,binding signal,HOXC9 [17],"12.5 upbm affinity estimate (log intensity, higher = more binding, comparable within an allelic series)"
same,binding signal,PAX4 [18],"10.7 upbm affinity estimate (log intensity, higher = more binding, comparable within an allelic series)"
same,binding signal,HOXC10,"11.8 upbm affinity estimate (log intensity, higher = more binding, comparable within an allelic series)"
same,binding signal,PAX4 [19],"11 upbm affinity estimate (log intensity, higher = more binding, comparable within an allelic series)"
same,binding signal,HESX1 [20],"8.59 upbm affinity estimate (log intensity, higher = more binding, comparable within an allelic series)"
same,binding signal,HOXB9 [21],"11.5 upbm affinity estimate (log intensity, higher = more binding, comparable within an allelic series)"
same,binding signal,HOXC9 [22],"11.1 upbm affinity estimate (log intensity, higher = more binding, comparable within an allelic series)"
same,binding signal,HESX1 [23],"8.13 upbm affinity estimate (log intensity, higher = more binding, comparable within an allelic series)"
same,binding signal,PAX4 [24],"11 upbm affinity estimate (log intensity, higher = more binding, comparable within an allelic series)"
same,binding signal,HOXA7 [25],"9 upbm affinity estimate (log intensity, higher = more binding, comparable within an allelic series)"
same,binding signal,CRX [6],"11 upbm affinity estimate (log intensity, higher = more binding, comparable within an allelic series)"
same,binding signal,ALX3 [26],"8.74 upbm affinity estimate (log intensity, higher = more binding, comparable within an allelic series)"
same,binding signal,HOXB6 [27],"11.8 upbm affinity estimate (log intensity, higher = more binding, comparable within an allelic series)"
